# Measured values from ChEMBL document CHEMBL5606460, “ASAP - DENV-2 NS2B-NS3 protease fluorescence single point” (2024).
# In all, about 2,000 compounds went through this assay and about 110 (5.5%) showed an effect of 50% or more. For the sample, strong results were picked, then their nearest neighbours and some compounds at random.
# Molecular target: Genome polyprotein (dengue virus type 2) (UniProt P29990)
# [1] = Thailand/16681/1984, Concentration 25.0 uM, Number of replicates 1.0
compound,measurement,setting,value
N[C@H]1CC[C@H](NC(=O)[C@@H](NC(=O)OCc2ccccc2)c2ccc(OCc3ccccc3)cc2)C1,inhibition,"Thailand/16681/1984, Concentration 49.5 uM, Number of replicates 2.0, Standard deviation 0.9979193615621401 %",-9.06%
same,inhibition,"Thailand/16681/1984, Concentration 49.5 uM, Number of replicates 2.0, Standard deviation 5.780389191288721 %",-6.13%
same,inhibition,"Thailand/16681/1984, Concentration 99.01 uM, Number of replicates 2.0, Standard deviation 0.21863424783935215 %",-6.77%
same,inhibition,"Thailand/16681/1984, Concentration 99.01 uM, Number of replicates 2.0, Standard deviation 4.8738871027899835 %",-4.83%
same,inhibition,"Thailand/16681/1984, Concentration 198.0 uM, Number of replicates 2.0, Standard deviation 0.20009536646595624 %",3.56%
same,inhibition,"Thailand/16681/1984, Concentration 198.0 uM, Number of replicates 2.0, Standard deviation 2.9330264990309507 %",6.71%
Cn1cc(NC(=O)c2ccccc2C(F)(F)F)c(-c2ccc(O)cc2)n1,inhibition,"Thailand/16681/1984, Concentration 49.5 uM, Number of replicates 2.0, Standard deviation 1.4149767575059302 %",-3.58%
same,inhibition,"Thailand/16681/1984, Concentration 99.01 uM, Number of replicates 2.0, Standard deviation 0.6191126751592 %",-2.21%
same,inhibition,"Thailand/16681/1984, Concentration 198.0 uM, Number of replicates 2.0, Standard deviation 0.2617465963559337 %",-3.21%
O=C(NC[C@H]1CCCO1)c1cc(Cl)ccc1NS(=O)(=O)c1ccc(Oc2ccccc2Cl)cc1,inhibition,"Thailand/16681/1984, Concentration 49.5 uM, Number of replicates 2.0, Standard deviation 0.11391652520397291 %",86.2%
same,inhibition,"Thailand/16681/1984, Concentration 99.01 uM, Number of replicates 2.0, Standard deviation 0.06140357500812747 %",84.7%
same,inhibition,"Thailand/16681/1984, Concentration 198.0 uM, Number of replicates 2.0, Standard deviation 0.13037604965923533 %",79.4%
O=C1C[C@@H](CNC(=O)c2cc(Cl)ccc2NS(=O)(=O)c2ccc(Oc3ccccc3Cl)cc2)CN1,inhibition,"Thailand/16681/1984, Concentration 49.5 uM, Number of replicates 2.0, Standard deviation 1.683767946709369 %",12.4%
same,inhibition,"Thailand/16681/1984, Concentration 99.01 uM, Number of replicates 2.0, Standard deviation 0.12281254481286434 %",57.2%
same,inhibition,"Thailand/16681/1984, Concentration 198.0 uM, Number of replicates 2.0, Standard deviation 0.21046989752060982 %",53.6%
O=C(NCC1CC1)c1cc(Cl)ccc1NS(=O)(=O)c1ccc(Oc2ccccc2Cl)cc1,inhibition,"Thailand/16681/1984, Concentration 49.5 uM, Number of replicates 2.0, Standard deviation 0.6779748794958176 %",77.8%
same,inhibition,"Thailand/16681/1984, Concentration 99.01 uM, Number of replicates 2.0, Standard deviation 0.21598068225710626 %",88.2%
same,inhibition,"Thailand/16681/1984, Concentration 198.0 uM, Number of replicates 2.0, Standard deviation 0.009057863507173258 %",87%
O=C(N[C@H]1CCNC1=O)c1cc(Cl)ccc1NS(=O)(=O)c1ccc(Oc2ccccc2Cl)cc1,inhibition,"Thailand/16681/1984, Concentration 49.5 uM, Number of replicates 2.0, Standard deviation 0.36576586141779044 %",30.3%
same,inhibition,"Thailand/16681/1984, Concentration 99.01 uM, Number of replicates 2.0, Standard deviation 0.2318278972972024 %",51.8%
same,inhibition,"Thailand/16681/1984, Concentration 198.0 uM, Number of replicates 2.0, Standard deviation 0.7755829345495912 %",18.9%
O=C1NCCC[C@@H]1CNS(=O)(=O)c1ccc(Oc2ccccc2Cl)cc1,inhibition,"Thailand/16681/1984, Concentration 49.5 uM, Number of replicates 2.0, Standard deviation 0.9940716071741866 %",-2.68%
same,inhibition,"Thailand/16681/1984, Concentration 99.01 uM, Number of replicates 2.0, Standard deviation 0.27557480876496404 %",-0.801%
same,inhibition,"Thailand/16681/1984, Concentration 198.0 uM, Number of replicates 2.0, Standard deviation 0.9840594547230297 %",1.79%
O=C1NCC[C@@H]1CNS(=O)(=O)c1ccc(Oc2ccccc2Cl)cc1,inhibition,"Thailand/16681/1984, Concentration 49.5 uM, Number of replicates 2.0, Standard deviation 4.002985951466216 %",-0.264%
same,inhibition,"Thailand/16681/1984, Concentration 99.01 uM, Number of replicates 2.0, Standard deviation 4.526482853100752 %",0.42%
same,inhibition,"Thailand/16681/1984, Concentration 198.0 uM, Number of replicates 2.0, Standard deviation 4.411103663666057 %",2.4%
O=C1C[C@@H](NS(=O)(=O)c2ccc(Oc3ccccc3Cl)cc2)CCN1,inhibition,"Thailand/16681/1984, Concentration 49.5 uM, Number of replicates 2.0, Standard deviation 1.1905021365747266 %",-5.52%
same,inhibition,"Thailand/16681/1984, Concentration 99.01 uM, Number of replicates 2.0, Standard deviation 1.0784606403673063 %",-3.29%
same,inhibition,"Thailand/16681/1984, Concentration 198.0 uM, Number of replicates 2.0, Standard deviation 1.453680839379123 %",-1%
C[C@H](NC(=O)C1CCN(c2ccc(C=O)cc2)CC1)c1ccc(Br)cc1,inhibition,[1],12.7%
O=C(N[C@@H](C(=O)NC1CCNCC1)c1ccc(OCc2ccccc2)cc1)OCc1ccccc1,inhibition,"Thailand/16681/1984, Concentration 49.5 uM, Number of replicates 2.0, Standard deviation 0.04752487067458113 %",-0.225%
same,inhibition,"Thailand/16681/1984, Concentration 99.01 uM, Number of replicates 2.0, Standard deviation 0.6611370067327399 %",-0.49%
same,inhibition,"Thailand/16681/1984, Concentration 198.0 uM, Number of replicates 2.0, Standard deviation 1.22541945186685 %",2.06%
CNc1ccccc1C(=O)Nc1cccc2c(CO)cc(C)nc12,inhibition,"Thailand/16681/1984, Concentration 49.95 uM, Number of replicates 2.0, Standard deviation 1.7606224720878931 %",-0.213%
same,inhibition,"Thailand/16681/1984, Concentration 99.9 uM, Number of replicates 2.0, Standard deviation 1.1796035516056886 %",2.15%
Cc1cc(N)c2cccc(F)c2n1,inhibition,"Thailand/16681/1984, Concentration 49.95 uM, Number of replicates 2.0, Standard deviation 2.207074007413848 %",-9.77%
same,inhibition,"Thailand/16681/1984, Concentration 99.9 uM, Number of replicates 2.0, Standard deviation 2.035147234269057 %",-9.31%
Cn1cc(NC(=O)c2ccccc2C(F)(F)F)c(-c2ccc(N)nc2)n1,inhibition,"Thailand/16681/1984, Concentration 49.5 uM, Number of replicates 2.0, Standard deviation 0.02318042950620363 %",-3.62%
same,inhibition,"Thailand/16681/1984, Concentration 99.01 uM, Number of replicates 2.0, Standard deviation 0.5795125921164253 %",-3.54%
same,inhibition,"Thailand/16681/1984, Concentration 198.0 uM, Number of replicates 2.0, Standard deviation 2.685074924440845 %",-2.16%
O=C(c1ccc2c(c1)B(O)OC2)N1CCN[C@H](c2ccc(Cl)cc2)C1,inhibition,"Thailand/16681/1984, Concentration 49.5 uM, Number of replicates 2.0, Standard deviation 1.1051975895382533 %",-1.33%
same,inhibition,"Thailand/16681/1984, Concentration 99.01 uM, Number of replicates 2.0, Standard deviation 0.5109273627094355 %",-1.22%
same,inhibition,"Thailand/16681/1984, Concentration 198.0 uM, Number of replicates 2.0, Standard deviation 0.04393612974415127 %",-0.309%
Cc1n[nH]cc1-c1ccccc1C(=O)Nc1cnn(C)c1,inhibition,"Thailand/16681/1984, Concentration 49.5 uM, Number of replicates 2.0, Standard deviation 1.4825862030761958 %",-4.22%
same,inhibition,"Thailand/16681/1984, Concentration 99.01 uM, Number of replicates 2.0, Standard deviation 3.6856999240165664 %",-5.61%
same,inhibition,"Thailand/16681/1984, Concentration 198.0 uM, Number of replicates 2.0, Standard deviation 2.662860479629087 %",-5.61%
Cc1ccc(NC(=O)C2CCN(c3ccc(C=O)cc3)CC2)cc1Br,inhibition,[1],8.71%
